In PubChem BioAssay (NCATS) one finds Potency data, which are given here for 40 molecules.

Records with an inconclusive call do not appear. Calls of active or inactive are those of the source. Calls follow the shape of the dose curve; as a rule, active = well fitted cell-killing curve with a large enough effect; inconclusive = small, poorly fitted or top-dose-only effect, or effect the other way; inactive = no such curve, though single readings can be large or run the other way.
Potency is read from the fitted curve at half-maximal effect.

This assay can be described thus: Quantitative High-Throughput drug screen in 47 multiple myeloma cell lines against the NCATS MIPE library collection: VP6_DJ cell viability assay (AID 1919867). Also: nearly all actives have a fitted effect of over 40% in size. The following applies: ATP luminescence, 48 h; series mostly up to 45.8 µM. An excerpt: PI: Beverly A. Mock Ph.D.
Laboratory of Cancer Biology and Genetics,
Center for Cancer Research, National Cancer Institute,
National Institute of Health, Bethesda, Maryland
Drug resistance and disease progression are common in multiple myeloma (MM) patients, underscoring the need for new therapeutic combinations. […] We hypothesized that effective combinations would reduce MYC expression and enhance p16 activity. […] These preclinical data identify potentially useful drug combinations for evaluation in drug-resistant MM and reveal potential mechanisms of combined drug sensitivity.
Described herein is the primary MIPE qHTS used to cherrypick compounds. Validated compounds were then further tested for potential synergistic activiy.
[1] Peat TJ, Gaikwad SM, Dubois W, Gyabaah-Kessie N, Zhang S, Gorjifard S, Phyo Z, Andres M, Hughitt VK, Simpson RM, Miller MA, Girvin AT, Taylor A, Williams D, D'Antonio N, Zhang Y, Rajagopalan A, Flietner E, Wilson K, Zhang X, Shinn P, Klumpp-Thomas C, McKnight C, Itkin Z, Chen L, Kazandijian D, Zhang J, Michalowski AM, Simmons JK, Keats J, Thomas CJ, Mock BA. Drug combinations identified by high-throughput screening promote cell cycle transition and upregulate Smad pathways in myeloma. Cancer Lett. 2023 Aug 1;568:216284. doi: 10.1016/j.canlet.2023.216284. Epub 2023 Jun 24. PMID: 37356470; PMCID: PMC10408729.
SEQUENCE No. (e.g., 1, 2, 3, etc.); […] (e.g., Cells, Incubation, Reagent, etc.); VALUE and DESCRIPTION.
1; Cells; 5 uL; white, solid bottom 1536-well Greiner assay plate.
2; Compounds; 23 nL; Kalypsis pin tool (Wako USA) equipped with a 1536-well pin head to transfer to the assay plates.
3; Incubation; 48 hours; 37C incubation.
4; Reagent;5uL; CellTiter Glo (Promega).
5; Detector; 425V; Luminescence; Viewlux PerkinElmer.
NOTES (numbers refer to Sequence numbers above)
1. The cell-based screening methods employed in this study were like those previously published. Briefly, the corresponding myeloma cell lines were screened in 1,536-well plates with 500 cells, 5-uL per well for inhibition of cell viability (assessed by measuring ATP levels with CellTiterGlo).
2. NCATS MIPE 4.0 library of approved and investigational drugs were added using the Kalypsis pin tool. Wells treated with DMSO only for 100% viability and media only for 0% viability were used as controls.
3. The assay plates were covered and incubated for 48 hours in a 37C, 5% CO2 incubator with controlled humidity.
4. After 48 hours, CellTilter-GloTM luminescent substrate mix (Promega) reagent was added to the assay plate and plates we incubated for 5 min at room temperature.
5. Signal was measured as median relative luminescence units on a ViewLux (PerkinElmer) multiplate reader.
[1] Heske CM, Davis MI, Baumgart JT, Wilson K, Gormally MV, Chen L, Zhang X, Ceribelli M, Duveau DY, Guha R, Ferrer M, Arnaldez FI, Ji J, Tran HL, Zhang Y, Mendoza A, Helman LJ, Thomas CJ. Matrix Screen Identifies Synergistic Combination of PARP Inhibitors and Nicotinamide Phosphoribosyltransferase (NAMPT) Inhibitors in Ewing Sarcoma. Clin Cancer Res. 2017 Dec 1;23(23):7301-7311. doi: 10.1158/1078-0432.CCR-17-1121. Epub 2017 Sep 12. PMID: 28899971; PMCID: PMC6636827.
As for `Cc1ccc(C(C)(O)c2nc3ccccc3s2)c(C)c1` (stereo not given), the Potency result was “inactive”.
In the case of `CO[C@H]1C=CO[C@@]2(C)Oc3c(C)c(O)c4c(O)c(c5c(c4c3C2=O)NC2(CCN(CC(C)C)CC2)N=5)=NC(=O)C(C)=CC=C[C@H](C)[C@H](O)[C@@H](C)[C@@H](O)[C@@H](C)[C@H](OC(C)=O)[C@H]1C`, the Potency was 16.6 µM (active).
For the molecule `CC(C)[C@H](CO)Nc1nc(Nc2ccc(C(=O)O)c(Cl)c2)c2ncn(C(C)C)c2n1`, the Potency was 23.5 µM (active).
Take `CO[C@H]1C[C@@H]2CC[C@@H](C)[C@@](O)(O2)C(=O)C(=O)N2CCCC[C@@H]2C(=O)O[C@H]([C@H](C)C[C@@H]2CC[C@H](OC(=O)C(C)(CO)CO)[C@H](OC)C2)CC(=O)[C@H](C)C=C(C)[C@@H](O)[C@@H](OC)C(=O)[C@H](C)C[C@H](C)C=CC=CC=C1C`: the Potency is 20.9 µM (active).
As for `COc1ccc2c(Oc3ccc(NC(=O)c4c(C)n(CC(C)(C)O)n(-c5ccccc5)c4=O)cc3F)ccnc2c1`, the Potency is 11.8 µM (active).
Then `CC=CC(=O)N(CC)c1ccccc1C`, with 29.6 µM (active); and `COC[C@@H](c1ccc(C(F)(F)F)cc1)N1CCN(C2(C)CCN(C(=O)c3c(C)ncnc3C)CC2)C[C@H]1C`, with 23.5 µM (active).
For the molecule `O=C(O)CCC1CCC(c2cc(F)ccc2F)(S(=O)(=O)c2ccc(Cl)cc2)CC1` (stereo not given), the Potency is 4.69 µM (active).
Then `COc1ccc(-c2coc3cc(O)cc(O)c3c2=O)cc1`, with “inactive”.
On to `NS(=O)(=O)c1ccc(NC2=CC(=O)c3ccccc3C2=O)cc1`, for which the Potency is 5.9 µM (active).
Then `Nc1nc(F)nc2c1ncn2[C@@H]1O[C@H](COP(=O)(O)O)[C@@H](O)[C@H]1O`, with “inactive”; and `CC[C@@]1(O)C[C@H](O[C@H]2C[C@H](N(C)C)[C@H](O[C@H]3C[C@H](O)[C@H](O[C@H]4CCC(=O)[C@H](C)O4)[C@H](C)O3)[C@H](C)O2)c2c(cc3c(c2O)C(=O)c2c(O)cccc2C3=O)[C@@H]1C(=O)OC`, with 0.59 µM (active); and `CO[C@H]1C=CC=C(C)C(=O)NC2=CC(=O)C(NCCN(C)C)=C(C[C@@H](C)C[C@H](OC)[C@@H](O)[C@@H](C)C=C(C)[C@@H]1OC(N)=O)C2=O`, with 0.0093 µM (active).
For the molecule `CC1(C)S[C@H]2[C@H](NC(=O)[C@@H](N)c3ccc(O)cc3)C(=O)N2[C@@H]1C(=O)O`, the Potency is 0.0743 µM (active).
As to `Cc1nc(N)sc1-c1ccnc(Nc2ccc(N3CCOCC3)cc2)n1`, the Potency was 3.32 µM (active).
The figure for `O=C(CCCCCCC(=O)Nc1ccccc1)NO` is 0.833 µM (active).
As to `O=C(NCc1ccccc1)c1csc(Nc2ccncn2)n1`, the Potency is 16.6 µM (active).
Then `COc1cc2nc(-c3ccc(N4CCN(C)CC4)cc3)nc(NCCN3CCOCC3)c2cc1OC`, with 0.187 µM (active); and `O=C1c2ccccc2-[n+]2ccc3c([nH]c4ccccc43)c21`, with 1.48 µM (active).
Regarding `N#Cc1ccc(NC(=O)Nc2ccccc2Br)c2n[nH]nc12`, the Potency is 10.5 µM (active).
As for `Cc1ccc(Nc2cc(-c3cccc(N4C(=O)c5ccccc5C4=O)c3)ncn2)cc1NS(C)(=O)=O`, the Potency was 14.8 µM (active).
Regarding `Cc1c(O)cccc1C(=O)N[C@@H](CSc1ccccc1)[C@H](O)CN1C[C@H]2CCCC[C@@H]2C[C@@H]1C(=O)NC(C)(C)C`, the Potency is 18.7 µM (active).
The figure for `O=C(O)c1c(Cl)c(Cl)c(Cl)c(Cl)c1-c1c2cc(I)c(=O)c(I)c-2oc2c(I)c(O)c(I)cc12` is 14.8 µM (active).
The entry for `O=C(O)c1cc(O)c2c(c1)C(=O)c1cccc(O)c1C2=O` is “inactive”; for `CC(C)=CC[C@@H](O)C1=CC(=O)c2c(O)ccc(O)c2C1=O` it is 0.833 µM (active).
Then `NC(=O)NN=Cc1ccc([N+](=O)[O-])o1`, with 14.8 µM (active); and `CS(=O)c1ccc(-c2nc(-c3ccc(F)cc3)c(-c3ccncc3)[nH]2)cc1` (stereo not given), with 7.62 µM (active); and `O=c1cc(-c2cccc3c2Sc2ccccc2S3)oc(N2CCOCC2)c1`, with 14.8 µM (active).
`Cn1c(N2CCCCS2(=O)=O)nc(C(=O)NCc2ccc(F)cc2)c(O)c1=O`: the Potency entry is “inactive”.
Then `O=C(Nc1cccc(Br)c1)c1cccc(S(=O)(=O)N2CCCCCC2)c1`, with 16.6 µM (active); and `CN(C)Cc1cccc(N=C(c2ccccc2)c2c(O)[nH]c3cc(C(=O)N(C)C)ccc23)c1`, with 13.2 µM (active); and `CNC1CCC(N(Cc2cccc(-c3ccncc3)c2)C(=O)c2sc3c(F)ccc(F)c3c2Cl)CC1` (stereo not given), with 13.2 µM (active).
With `COc1ccc(-c2oc3c(CC=C(C)C)c(OC4O[C@H](CO)[C@@H](O)[C@H](O)[C@@H]4O)cc(O)c3c(=O)c2OC2O[C@@H](C)[C@H](O)[C@@H](O)[C@@H]2O)cc1` (stereo not given in full), the Potency is 16.6 µM (active).
The figure for `N#CC(=C(N)Sc1ccccc1N)C(C#N)=C(N)Sc1ccccc1N` is 20.9 µM (active); for `NC(=O)c1cccc(-c2cc(Nc3ccc(OC(F)(F)F)cc3)ncn2)c1` it is 14.8 µM (active).
The entry for `CNC(=O)c1ccc2cc(C3(O)CCn4cncc43)ccc2c1` (stereo not given) is “inactive”; for `Cc1ccc(F)c(NC(=O)Nc2ccc(-c3cccc4[nH]nc(N)c34)cc2)c1` it is 16.6 µM (active).
As to `Cn1cc(C=C2C(=O)Nc3cccnc32)c2ccccc21`, the Potency was 10.5 µM (active).
The figure for `CC(=O)N(C)C1(c2ccccc2)CCN(CCC[C@]2(c3ccc(Cl)c(Cl)c3)CCCN(C(=O)c3ccccc3)C2)CC1` is 13.2 µM (active); for `CC[C@H]1OC(=O)[C@H](C)C(=O)[C@H](C)[C@@H](O[C@H]2O[C@H](C)C[C@H](N(C)C)[C@@H]2O)[C@](C)(OC)C[C@@H](C)C(=O)[C@H](C)[C@H]2N(CCCCn3cnc(-c4cccnc4)c3)C(=O)O[C@]12C` it is 11.8 µM (active).
